± gives the standard deviation.
Assays:
Conditions in all cases: modulator concentration 10 µM
[1] = system: RAW-Dual (murine macrophage reporter line); test: NF-kB reporter (SEAP) activity fold change vs agonist alone; higher = enhanced NF-kB activity
Summary of the method: (§1)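 In 384-well plates holding 50 000 RAW-Dual murine macrophage reporter cells per well, compound at 10 μM final was pre-incubated for 1 hour at 37 °C, after which a PRR agonist was added overnight. Supernatant SEAP read with QUANTI-Blue at 620 nm absorbance reported NF-κB, and Lucia luciferase read with QUANTI-Luc luminescence reported IRF. Fold change values come from dividing each reporter signal by the mean of agonist-only control wells on the same plate, averaged over replicate plates with propagated errors.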

[2] = system: RAW-Dual (murine macrophage reporter line); test: IRF reporter (Lucia luciferase) activity fold change vs agonist alone; higher = enhanced IRF activity
Summary of the method: as §1

[3] = system: RAW-Dual (murine macrophage reporter line); test: viability score (confluency relative to resting cells, overnight) (fraction); higher = more viable, active = viable (0.7 or more)
Summary of the method: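 RAW-Dual macrophages in 384-well plates were incubated overnight with compound, final concentration 10 μM. Confluency images from IncuCyte were processed in IncuCyte software into two masks covering all imaged wells. The viability score is each well's confluency relative to resting cells, and a compound met the cutoff when both masks exceeded 70% of resting cells.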

[4] = agonist: CpG ODN 1826 0.5 ug/mL

SMILES | NF-kB reporter [1, 4] | NF-kB reporter ([1]; agonist: LPS 0.1 ug/mL) | NF-kB reporter ([1]; agonist: MPLA […]) | IRF reporter ([2]; agonist: 3'3'-cGAMP 10 ug/mL) | IRF reporter ([2]; agonist: LPS 0.1 ug/mL) | IRF reporter ([2]; agonist: MPLA […]) | viability score [3]
CN(C)CCCN1c2ccccc2CCc2ccc(Cl)cc21.Cl | 0.559 ± 0.098 | 1.15 ± 0.43 | 1.64 ± 0.2 | 0.503 ± 0.02 | 1.18 ± 0.53 | 1.78 ± 0.18 | 0.239 (inactive)
Cc1cc(O)c2c(c1)C(=O)c1cccc(O)c1C2=O | 0.969 ± 0.08 | 1.08 ± 0.1 | 1.1 ± 0.024 | 0.894 ± 0.08 | 0.973 ± 0.1 | 0.953 ± 0.11 | 0.986 (active)
CCOC(=O)c1ccc(N)cc1.Cl | 0.872 ± 0.12 | 1.03 ± 0.12 | 0.997 ± 0.056 | 0.819 ± 0.036 | 1.25 ± 0.1 | 0.977 ± 0.13 | 0.996 (active)
Cc1ccc(O)c(N=Nc2ccc(S(=O)(=O)O)cc2)c1 | 1.17 ± 0.11 | 1.15 ± 0.085 | 1.07 ± 0.043 | 1.01 ± 0.12 | 1.08 ± 0.16 | 1.07 ± 0.15 | 1.01 (active)
O=C(c1csc(-c2ccccc2)n1)N1CCCN(C2CCC2)CC1 | 0.763 ± 0.041 | 1.17 ± 0.094 | 0.937 ± 0.063 | 0.927 ± 0.081 | 1.19 ± 0.13 | 1.24 ± 0.12 | 1.01 (active)
NCC(O)(c1ccc(Cl)cc1)c1ccc(Cl)cc1 | 0.85 ± 0.14 | 1.12 ± 0.12 | 1.03 ± 0.11 | 1.01 ± 0.036 | 1.32 ± 0.25 | 1.41 ± 0.22 | 0.996 (active)
O=C(NC1CCC(F)(F)CC1)c1cc(Br)cs1 | 1.13 ± 0.064 | 0.996 ± 0.075 | 0.984 ± 0.04 | 0.833 ± 0.051 | 1.04 ± 0.052 | 1.03 ± 0.15 | 0.999 (active)
CCN(CC)c1nc(Nc2ccc([N+](=O)[O-])cc2)nc(N(CC)CC)n1 | 0.635 ± 0.04 | 1.07 ± 0.069 | 0.953 ± 0.058 | 0.972 ± 0.044 | 1.16 ± 0.12 | 1.01 ± 0.12 | 0.998 (active)
NC(=O)CC[C@H](N)C(=O)O | 0.931 ± 0.076 | 0.998 ± 0.096 | 0.982 ± 0.023 | 0.949 ± 0.082 | 0.998 ± 0.039 | 1.04 ± 0.11 | 1.01 (active)
O=C(COc1cccc2ccccc12)NCc1ccncc1 | 0.804 ± 0.069 | 1.1 ± 0.06 | 1.02 ± 0.12 | 0.981 ± 0.052 | 1.34 ± 0.12 | 1.06 ± 0.098 | 1.01 (active)
CN1C(=O)C(=NNC(=O)c2ccccc2Cl)c2cc(Br)cc(Br)c21 | 1.13 ± 0.091 | 0.997 ± 0.081 | 1.03 ± 0.057 | 0.897 ± 0.15 | 1.12 ± 0.078 | 1.01 ± 0.32 | 1 (active)
FC(F)(F)c1ccnc(NC2CCN(c3ncnc4c3CCCC4)CC2)n1 | 0.884 ± 0.083 | 1.35 ± 0.11 | 1.86 ± 0.081 | 1.21 ± 0.069 | 1.65 ± 0.16 | 1.59 ± 0.18 | 0.318 (inactive)
O=C1C(=Cc2ccccc2)SC(=S)N1CO | 0.546 ± 0.053 | 0.757 ± 0.058 | 0.725 ± 0.08 | 0.741 ± 0.073 | 1.03 ± 0.16 | 1.15 ± 0.32 | 0.968 (active)
Cn1nc(CNC(=O)c2cccc3ccccc23)cc1C1CC1 | 1.18 ± 0.067 | 0.852 ± 0.065 | 0.963 ± 0.025 | 0.833 ± 0.031 | 1.06 ± 0.059 | 0.962 ± 0.15 | 0.817 (active)
CN1C(C(=O)Nc2ccccn2)=C(O)c2ccccc2S1(=O)=O | 0.654 ± 0.063 | 0.901 ± 0.047 | 1.11 ± 0.097 | 0.943 ± 0.056 | 1.25 ± 0.077 | 1.35 ± 0.11 | 1.02 (active)
COC(=O)C1=C(C)NC(=O)NC1c1ccc(Cl)c(Cl)c1 (centres undefined) | 0.979 ± 0.11 | 1.03 ± 0.067 | 0.951 ± 0.04 | 0.992 ± 0.16 | 1.05 ± 0.1 | 0.964 ± 0.24 | 1 (active)
O=C(Cc1ccc(F)cc1F)N1CCC(n2c(=O)[nH]c3ccccc3c2=O)CC1 | 1.01 ± 0.06 | 1.15 ± 0.088 | 0.997 ± 0.026 | 0.878 ± 0.033 | 1.07 ± 0.061 | 1.03 ± 0.12 | 1 (active)
CNCCc1ccccn1.Cl.Cl | 1.19 ± 0.36 | 0.956 ± 0.18 | 0.964 ± 0.08 | 0.946 ± 0.05 | 1.01 ± 0.31 | 1 ± 0.13 | 0.997 (active)
COc1ccc(OS(=O)(=O)c2ccc3cc(OC)ccc3c2)cc1 | 0.982 ± 0.088 | 1.14 ± 0.089 | 1.06 ± 0.068 | 1 ± 0.035 | 1.43 ± 0.1 | 1.03 ± 0.15 | 1 (active)
O=C(NCCN1CCN(c2ccc(Cl)cc2)CC1)c1ccncc1 | 0.974 ± 0.076 | 0.99 ± 0.076 | 1.01 ± 0.027 | 1.01 ± 0.053 | 1.02 ± 0.081 | 0.986 ± 0.097 | 0.998 (active)
COc1ccc2c(C)nc(Nc3nc(C)cc(-c4ccccc4)n3)nc2c1 | 0.791 ± 0.079 | 0.879 ± 0.065 | 1.07 ± 0.1 | 0.914 ± 0.043 | 1.28 ± 0.12 | 1.37 ± 0.17 | 1.03 (active)
Oc1ccc(N=Cc2ccccc2O)cc1 | 1.35 ± 0.17 | 1.24 ± 0.086 | 1.51 ± 0.1 | 0.491 ± 0.11 | 0.733 ± 0.043 | 0.839 ± 0.14 | 0.584 (inactive)
Cc1cc(C(=O)Nc2nnc(-c3ccc(F)cc3)o2)n(C)n1 | 0.915 ± 0.1 | 0.985 ± 0.084 | 1.1 ± 0.064 | 0.929 ± 0.059 | 1.18 ± 0.24 | 1.22 ± 0.5 | 0.873 (active)
CC(C)NCC(O)COc1cccc2[nH]ccc12 (centres undefined) [Prestw-90] | 1.59 ± 0.38 | 0.968 ± 0.068 | 1.13 ± 0.13 | 1.01 ± 0.046 | 1.17 ± 0.13 | 1.17 ± 0.11 | 0.985 (active)
O=C(O)CSc1nnc(Br)n1-c1ccc(C2CC2)c2ccccc12 | 1.08 ± 0.15 | 0.924 ± 0.32 | 0.899 ± 0.05 | 0.624 ± 0.15 | 1.35 ± 0.31 | 1.28 ± 0.1 | 1 (active)
O=C(O)c1cc([N+](=O)[O-])c(Nc2cccc3ccccc23)c([N+](=O)[O-])c1 | 0.879 ± 0.05 | 1.05 ± 0.068 | 0.888 ± 0.074 | 0.965 ± 0.057 | 1.31 ± 0.12 | 1.13 ± 0.22 | 1.01 (active)
CC(=O)Nc1nnc(CCS(=O)(=O)c2ccc(Br)cc2)s1 | 0.951 ± 0.054 | 1.05 ± 0.064 | 0.93 ± 0.079 | 0.908 ± 0.032 | 1.46 ± 0.094 | 1.16 ± 0.12 | 1.01 (active)

Source: the supplement of paper PMC10646978
